# Measured values reported in PubChem BioAssay (Tox21).
# Where “and” joins values, the source holds several entries; their conditions need not be identical. Equal entries are not always repeated. Some structures have more than one record in an assay (separate samples or runs), and their calls can disagree. Calls of active or inactive are those of the source. A call without a number means that no potency is given here. Unless noted, the call rests on the fitted dose curve; in most records, active means well fitted curve in the direction sought with a large enough effect in the repeat runs; inconclusive means weak or mixed curves; inactive means no such curve, though single readings can be large; an effect the other way counts as inactive or inconclusive.
# Columns and labels:
# [1] = qHTS assay to identify small molecule antagonists of the thyroid receptor (TR) signaling pathway (AID 743065); further: nearly all actives have a fitted effect of over 55% in size; further: potency means the concentration at half of the fitted maximal effect
# How it was run: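 GH3.TRE-Luc rat pituitary cells (two TREs driving luciferase) were dosed with compound, then stimulated with 1 nM T3 (final) for 23.5 h at 37 C. ONE-Glo luminescence was the read-out, with CellTiter-Fluor fluorescence as the cytotoxicity counter-screen.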
# [2] = tested on: thyroid hormone receptor (rat, GH3 cells); assay: qHTS assay to identify small molecule agonists of the thyroid receptor (TR) signaling pathway (AID 743066; calls by dose curve)
# [3] = molecular target: Estrogen receptor (Homo sapiens) (UniProt P03372); assay: qHTS assay to identify small molecule antagonists of the estrogen receptor alpha (ER-alpha) signaling pathway (AID 743069; active means well fitted curve in the direction sought with a large enough effect in the signal ratio in the repeat runs, not every such curve was filed as active; inconclusive means weak or mixed curves, or effect the other way; inactive means no such curve, though single readings can be large or run the other way; the % refers to the signal ratio; further: potency means the concentration at half of the fitted maximal effect)
# How it was run: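 HEK293 ER-alpha-UAS-bla GripTite cells, held overnight in 2% charcoal-stripped FBS, 5,000 cells/well, preincubated 4 h, then compound plus 17beta-estradiol for 18 h at 37C. Beta-lactamase read by LiveBLAzer B/G FRET substrate, 2 h at room temperature.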
# [4] = qHTS assay to identify small molecule antagonists of the estrogen receptor alpha (ER-alpha) signaling pathway - cell viability counter screen (AID 743074; calls by dose curve;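 further: HEK293 cells carrying ER-alpha-UAS-bla reporter stimulated with 17beta-estradiol; nearly all actives have a fitted effect of over 45% in size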; further: potency means the concentration at half of the fitted maximal effect)
# [5] = molecular target: Estrogen receptor (Homo sapiens) (UniProt P03372); assay: qHTS assay to identify small molecule agonists of the estrogen receptor alpha (ER-alpha) signaling pathway using the BG1 cell line (AID 743079); further: nearly all actives have a fitted effect of over 20% in size; further: potency means the concentration at half of the fitted maximal effect
# [6] = qHTS assay to identify small molecule antagonists of the estrogen receptor alpha (ER-alpha) signaling pathway using the BG1 cell line - cell viability counter screen (AID 743081);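 further: compound given together with 17beta-estradiol as the ER stimulus; nearly all actives have a fitted effect of over 45% in size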; further: potency means the concentration at half of the fitted maximal effect
# [7] = molecular target: Aromatase (Homo sapiens) (UniProt P11511); assay: qHTS assay to identify aromatase inhibitors (AID 743083); further: nearly all actives have a fitted effect of over 55% in size; further: potency means the concentration at half of the fitted maximal effect
# [8] = qHTS assay to identify aromatase inhibitors - cell viability counter screen (AID 743084);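 further: cells stimulated with testosterone during compound exposure; nearly all actives have a fitted effect of over 55% in size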; further: potency means the concentration at half of the fitted maximal effect
# [9] = molecular target: Estrogen receptor (Homo sapiens) (UniProt P03372); assay: qHTS assay to identify small molecule agonists of the estrogen receptor alpha (ER-alpha) signaling pathway (AID 743075; calls by dose curve; further: potency means the concentration at half of the fitted maximal effect)
# [10] = qHTS assay to identify small molecule antagonists of the estrogen receptor alpha (ER-alpha) signaling pathway using the BG1 cell line (AID 743080; calls by dose curve;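 further: BG1 cells stimulated with 17beta-estradiol alongside compound; series mostly up to about 70 µM; nearly all actives have a fitted effect of over 25% in size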)
# How it was run: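 Quantitative HTS on the Tox21 10K library: BG1 cells with endogenous ER-alpha and ERE-luciferase reporter, 17beta-estradiol stimulation, 21.5 h compound exposure, luminescence endpoint with parallel fluorescence cytotoxicity counter-read.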
# Chain of Aromatase (Homo sapiens) (P11511 whole entry, looked up): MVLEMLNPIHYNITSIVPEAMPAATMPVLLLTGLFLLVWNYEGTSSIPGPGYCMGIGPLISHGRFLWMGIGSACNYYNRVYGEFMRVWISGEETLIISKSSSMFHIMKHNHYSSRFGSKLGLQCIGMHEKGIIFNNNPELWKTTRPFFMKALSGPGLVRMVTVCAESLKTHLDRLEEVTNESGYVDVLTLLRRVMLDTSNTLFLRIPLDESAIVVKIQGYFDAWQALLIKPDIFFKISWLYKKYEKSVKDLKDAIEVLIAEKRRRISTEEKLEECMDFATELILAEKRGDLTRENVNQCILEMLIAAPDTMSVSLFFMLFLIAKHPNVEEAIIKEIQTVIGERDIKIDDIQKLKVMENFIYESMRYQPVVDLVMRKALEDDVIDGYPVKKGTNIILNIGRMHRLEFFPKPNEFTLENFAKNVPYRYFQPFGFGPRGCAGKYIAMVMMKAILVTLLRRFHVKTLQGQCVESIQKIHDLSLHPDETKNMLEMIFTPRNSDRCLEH
# Chain of Estrogen receptor (Homo sapiens) (P03372 whole entry, looked up): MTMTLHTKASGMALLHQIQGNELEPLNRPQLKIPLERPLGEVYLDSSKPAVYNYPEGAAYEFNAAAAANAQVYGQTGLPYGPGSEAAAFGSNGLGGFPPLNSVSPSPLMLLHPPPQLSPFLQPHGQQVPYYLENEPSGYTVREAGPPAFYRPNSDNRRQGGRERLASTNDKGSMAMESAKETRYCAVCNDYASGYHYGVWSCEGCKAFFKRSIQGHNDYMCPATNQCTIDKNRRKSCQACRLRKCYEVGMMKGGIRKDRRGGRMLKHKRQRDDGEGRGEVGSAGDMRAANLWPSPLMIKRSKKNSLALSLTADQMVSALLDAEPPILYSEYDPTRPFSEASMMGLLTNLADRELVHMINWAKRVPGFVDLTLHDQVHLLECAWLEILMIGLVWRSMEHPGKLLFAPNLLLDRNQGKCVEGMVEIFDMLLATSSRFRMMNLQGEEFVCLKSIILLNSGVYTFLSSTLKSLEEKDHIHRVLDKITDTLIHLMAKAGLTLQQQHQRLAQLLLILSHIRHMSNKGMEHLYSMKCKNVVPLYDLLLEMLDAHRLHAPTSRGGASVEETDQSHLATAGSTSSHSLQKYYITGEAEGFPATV
Structure (SMILES),Potency [1],outcome [2],Potency [3],Potency [4],Potency [5],Potency [6],Potency [7],Potency [8],Potency [9],Potency [10]
COc1c(C)c2c(c(O)c1C/C=C(\C)CCC(=O)OCCN1CCOCC1)C(=O)OC2,0.944 µM (active),inactive,3.38 µM [inconclusive] (active),inactive,13.3 µM (active),inactive,inactive,inactive,–,–
COc1ccc(-c2coc3cc(O)ccc3c2=O)cc1,inactive,inactive,–,inactive,1.54 µM (active),inactive,inactive,inactive,7.76 µM [inconclusive] (active),–
S=c1nccc[nH]1,inactive,inactive,inactive,inactive,30.7 µM (active),inactive,inactive,inactive,–,inactive
Cc1cc(C(C#N)c2ccc(Cl)cc2)c(Cl)cc1NC(=O)c1cc(I)cc(I)c1O (stereo not given),26.6 µM (active),inactive,–,5.35 µM (active),–,inactive,–,inactive,inactive,–
CCOC(=O)Cn1cccc1-c1nc(-c2ccc(OC)cc2)c(-c2ccc(OC)cc2)s1,13.3 µM (active),inactive,–,inactive,inactive,inactive,inactive,inactive,inactive,inactive
O=C(O)c1cc(N=Nc2ccc([N+](=O)[O-])cc2)ccc1O,47.7 µM (active),inactive,–,inactive,60 µM (active),53.5 µM (active),inactive,26.8 µM (active),inactive,–
Cc1nc(-c2ccc(Cl)cc2)oc1COC(C)(C)C(=O)O,inactive,inactive,–,inactive,–,inactive,–,–,–,–
O=S(=O)(O)c1ccccc1/C=C/c1ccc(-c2ccc(/C=C/c3ccccc3S(=O)(=O)O)cc2)cc1,inactive,inactive,–,inactive,inactive,–,inactive,–,–,inactive
CCCCCCCC,inactive,inactive,inactive,inactive,–,inactive,inactive,inactive,–,inactive
CCCC[P+](C)(CCCC)CCCC,inactive,inactive,inactive,inactive,–,inactive,inactive,inactive,–,inactive
CC(C)(C)c1csc(-c2cc3cc(OCc4ccccc4CC(=O)O)ccc3o2)n1,61.1 µM (active),inactive,–,24.5 µM (active),–,inactive,–,–,inactive,–
COc1cc(C)ccc1O,inactive,inactive,–,inactive,inactive,–,inactive,inactive,–,inactive
C=CC(=O)OCCOC(=O)C=C,38.6 µM (active),inactive,–,inactive,1.72 µM (active),inactive,–,54.5 µM (active),17.4 µM [inconclusive] (active),–
CCCCCCC1CCCC(=O)O1 (stereo not given),inactive,inactive,–,inactive,–,inactive,–,–,–,–
O=c1[nH]c2ccccc2n1CCCN1CCN(C(c2ccccc2)c2ccccc2)CC1,23.7 µM (active),inactive,–,inactive,–,–,inactive,inactive,–,–
C#CC1(O)CC[C@H]2[C@@H]3CCC4=CCCC[C@@H]4[C@H]3CC[C@@]21C (stereo not given in full),30.6 µM (active),–,inactive,inactive,40.3 nM (active) and 21.7 nM (active),inactive,inactive and 61.1 µM (active),inactive and 54.5 µM (active),57.4 nM [inconclusive] (active) and 77.6 nM [inconclusive] (active),inactive
Oc1ccccc1O,43.8 µM (active) and 43.3 µM (active),inactive,–,–,–,inactive,27.6 µM (active),31 µM (active),–,–
Cc1ccc(-c2ccccc2)cc1,inactive,inactive,–,inactive,–,inactive,inactive,inactive,–,–
C[C@@H](O)[C@H](N)C(=O)O,inactive,inactive,–,inactive,–,inactive,inactive,inactive,–,–
CCCC(=O)OC(C)(C)Cc1ccccc1,inactive,inactive,–,inactive,–,inactive,inactive,inactive,–,–
Nc1nc(N)nc(-c2cc(Cl)ccc2Cl)n1,inactive,inactive,–,inactive,–,inactive,–,inactive,–,–
O=C1NC(=O)[C@@H]2CC=CC[C@H]12,inactive,inactive,–,inactive,–,inactive,–,–,–,–
OC12N=C(c3ccccc3)SC1Cc1cc(Cl)ccc12 (stereo not given),61.1 µM (active),–,54.9 µM [inhibitor] (active),inactive,27.3 µM (active),inactive,inactive,inactive,inactive,–
CC(C)OC(=O)C(O)(CC(=O)O)CC(=O)O,inactive,–,inactive,inactive,inactive,inactive,inactive,inactive,inactive,inactive
